Reference: PubChem BioAssay AID1347416 (National Center for Advancing Translational Sciences (NCATS), 2020)
Hit rate of the full screen: of about 4,100 compounds, about 1,600 (39%) were called active. Inconclusive results (about 25%) are left out. The call rests on the fitted dose curve; in most records, active means well fitted inhibition curve with a large enough effect; inconclusive means small, poorly fitted or top-dose-only effect; inactive means no such curve, though single readings can be large or run the other way. Some of the results follow.

Assay: qHTS Validation assay for Inhibitors of Plasmodium falciparum Dd2 growth in vitro; further: nearly all actives have a fitted effect of over 70% in size
Details: P. falciparum Dd2 in RBCs, SYBR Green growth, 72 h; series mostly up to 28.7 µM
In short: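 P. falciparum Dd2-infected red blood cells (2.5% hematocrit, 0.3% parasitemia) grown 72 h at 37 °C under 5% O2 with compounds in a titration, 29 uM to 0.5 nM final. Growth read as SYBR Green-1 fluorescence after ~16 h lysis; artesunate 300 nM as positive control.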
Potency means the concentration at half of the fitted maximal effect.

Potency, inactive:
COc1cc(CN2Cc3ccccc3C2)ccc1OCC(O)CN1CCOCC1 (stereo not given)
Cc1nnc([C@H]2CCN(Cc3c[nH]c4ccccc34)C2)o1
CCOC(=O)N1CCc2c(sc3nc4n(c(=O)c23)N=C(c2ccc(OC)cc2)CS4)C1
Cn1c2c(c(=O)n(C)c1=O)C(c1cc(Br)ccc1F)CC(=O)N2 (stereo not given)
O=C(Cn1c(-c2ccccc2)noc1=O)NCc1ccccc1
CCc1cccc(NC(=O)c2ccc3c(c2)N(C)C2CCCCN2C3=O)c1 (stereo not given)
N#C/C(=C\c1ccc(Cl)cc1)c1nc(-c2cc3ccccc3oc2=O)cs1
COc1cc(OC)c(NC(=O)Cn2c(C)cc3nc4n(c(=O)c32)CCCCC4)cc1Cl
Cc1ccc(CN2CCc3nc(C(=O)Nc4cccnc4)oc3CC2)cc1
CN(C)C[C@H]1C[C@@H](CO)CN(C(=O)c2ccccc2OC(F)(F)C(F)F)C1
COc1ccc(-c2noc(N3CCN(c4ccc(C)cc4)C(C)C3)n2)cc1OC (stereo not given)
CCn1nccc1C(=O)N1CCCC(n2cc(-c3nc(-c4ccccc4)no3)nn2)C1 (stereo not given)
O=C(c1ccccc1F)N1CCC(Oc2ncccc2C(=O)N2CCCCC2)C1 (stereo not given)
COc1ccc2[nH]c3c(c2c1)CCNC31CCN(C(=O)C(C)(C)C)CC1
CCCNC(=O)N1CCCCCNC(=O)CC1c1ccccc1 (stereo not given)
CCCc1noc(-c2cccn3c(CNC(=O)c4ccccc4OCC)nnc23)n1
COc1cccc(OC)c1CN1CCC2(CC1)CC(O)CCO2 (stereo not given)
O=C(Nc1ccccc1N1CCCC1)c1cc2ccccc2o1
Cc1ccc(Cn2c(C3CCN(C(=O)c4ccc(C(F)(F)F)cc4)CC3)n[nH]c2=O)cc1
O=C(Cc1c[nH]c2ccccc12)N1CCc2c(nc(-c3ccc(F)cc3)[nH]c2=O)C1
Cc1ccc(NC(=O)CSc2nc(-c3ccco3)cc(C(F)(F)F)n2)c(C)c1
O=C(CCC1CCCN(C(CO)CO)C1)N1CCN(Cc2ccccc2)CC1 (stereo not given)
C[C@H](C(=O)N1CCCC1)C1CC[C@@]2(C)Cc3sc(NC(=O)C4CC4)nc3[C@@H](C)[C@@H]2[C@H]1O (stereo not given in full)
Clc1ccc(Cn2ncc3c(N4CCOCC4)ncnc32)cc1
Cc1noc([C@@H]2CN(C3CCSCC3)C[C@H]2CO)n1
CCOc1c(OC)cccc1-c1nc2ccc(-c3ccc(OC)c(OC)c3OC)cc2o1
COc1cc(F)ccc1-c1nc(-c2c(C)noc2C)cc2[nH]c(C)cc12
O=S(=O)(Cc1ccccc1F)N1CCCC(Cn2c(C3CC3)nc3cccnc32)C1 (stereo not given)
O=C(Nc1ccc(-c2nnc3n2CCCC3)cc1)c1ccc2ccccc2n1
CCc1noc(-c2cccn3c(CNC(=O)c4cccc(N(C)C)c4)nnc23)n1
CCN(CC)C(=O)[C@@H]1CCCN1[C@H](Cc1ccccc1)C(=O)NC
Cc1ccc(Nc2cc(=O)oc3ccccc23)c(C)c1
Cc1cc(C)c(S(=O)(=O)Nc2cc(Cl)c3oc4c(c3c2)C(=O)CCC4)cc1C
O=C(c1ccccc1-c1ncc[nH]1)N1CC[C@@H](c2ccc3c(c2)OCO3)[C@H](O)C1
COCC(=O)N[C@@H]1CN(C(=O)Cc2cccc(OC)c2)CC[C@@H]1c1nc(C)no1
Cc1cccc(Cn2nnc(C(=O)Nc3cc(C)ccc3C)c2N)c1
COc1ccc(CC(=O)N[C@@H]2CN(c3ccccn3)C[C@H]2CN(C)C)cc1
CCOC(=O)C1=C(O)/C(=C/c2cc(C)n(-c3ccccc3)c2C)N=C1C
CC(C)c1noc(-c2cccn3c(CNC(=O)c4cc(F)ccc4Cl)nnc23)n1
CCC(C)c1ccc(NC(=O)c2cccnc2)cc1 (stereo not given)
CCNC(=O)N1CC[C@H]2CC(=O)N([C@H](C(N)=O)C(C)C)CC[C@H]2C1
c1cc(Nc2ncnc3sc4c(c23)CCC4)ccn1
CC(NC(=O)Cc1cccc(F)c1)C(=O)N1CCN(c2ccccn2)CC1 (stereo not given)
O=C1NCc2ccccc2CC12CCCN(Cc1ccccc1)C2 (stereo not given)
CCCc1nnc([C@H]2CCN(C(=O)c3ccccc3)C2)o1
Cc1nc(-c2cccc(Cl)c2)n(CC(=O)NCc2ccc(F)cc2)c(=O)c1CCO
COCCn1c(C)cnc1CC1CCN(C(=O)Nc2ccccc2F)C1 (stereo not given)

Potency, active:
CC(C)CNc1nnnc2c1sc1nc(N3CCOCC3)c3c(c12)CCCC3 15 µM
Oc1ccc(Cl)cc1-c1cc(C(F)(F)C(F)F)nc(-c2ccccc2)n1 0.842 µM
O=S(=O)(c1ccc(Cl)cc1)N1CCN(C(=S)NCC2CCCO2)CC1 (stereo not given) 1.88 µM
CCN(CC)CCNC(=O)c1ccc(NC(=O)c2cn(-c3ccc(F)cc3)nc2-c2cccc(OC)c2)cc1 9.44 µM
Cc1cn2nc(C(=O)Nc3ccc(N(C)C)cc3)cc2c(N(C)Cc2ccccc2)n1 15 µM
CCc1c(C)c(C#N)c2nc3ccccc3n2c1NCC1CCCO1 (stereo not given) 2.99 µM
CC1(c2ccccc2)O[C@@H]2C[C@H]3[C@@H]4CCC5=CC(=O)C=C[C@]5(C)[C@@]4(F)[C@@H](O)C[C@]3(C)[C@]2(C(=O)CO)O1 (stereo not given in full) 4.73 µM
COc1cnc(-c2ccccn2)nc1N(C)c1ccccc1 5.96 µM
Oc1ccc(Cl)cc1CNCC1CCCCC1 4.22 µM
CCN(CC)C(=O)c1sc(NC(=O)C(C)Sc2nc(-c3ccccc3)cc(C(F)(F)F)n2)c(C(=O)OC)c1C (stereo not given) 0.596 µM
CC(C)c1nc2c(c(-c3ccc(O)cc3)n1)CCN(Cc1ccccc1C(F)(F)F)CC2 4.73 µM
CC(C)Oc1ccc2c(c1)OC(c1ccccc1)(C(F)(F)F)NC2=O (stereo not given) 2.66 µM
CCOc1ccc2c(c1)OC(c1ccc(C)cc1)(C(F)(F)F)NC2=O (stereo not given) 2.66 µM
COc1ccc(CCNC(=O)CCc2c(C)nc3c(c(C)nn3-c3ccc(C)c(C)c3)c2C)cc1OC 0.668 µM
CC(C)c1ccccc1NC(=O)Cn1cccc1-c1nc(-c2ccc(F)cc2)no1 2.99 µM
CN1CCC2(C1)CN(Cc1ccccc1)c1ccc(C(=O)Nc3ccc(F)cc3)cc12 (stereo not given) 19.3 µM
Cc1ccc(-c2nc3n(n2)C(c2ccccc2Cl)C=C(c2ccc(Cl)cc2)N3)cc1 (stereo not given) 9.44 µM
CC(C)c1ccc(-c2noc(SCC(=O)N(C)c3ccc(F)cc3)n2)cc1 0.944 µM
c1ccc2cc3c(NCCN4CCOCC4)ccnc3cc2c1 1.68 µM
COc1ccc(NC(=O)c2c(C)oc3ccc(O)c(CN4CCCC(C)C4)c23)cc1Cl (stereo not given) 0.944 µM
CCOC(=O)c1cnc(-n2nc(C)cc2C)nc1NNc1nc(-c2ccccc2)cc(-c2ccccc2)n1 2.11 µM
COc1ccc(/C(C)=N/NC(=S)NCCc2ccccc2)c(O)c1 3.35 µM
O=C(Nc1ccc(C2=NCCN2)cc1)c1ccc(C(=O)Nc2ccc(C3=NCCN3)cc2)c(Cl)c1 0.473 µM
Cc1cccc(CN2CCCN(Cc3ccncc3)C(c3ccccc3)CC(=O)NCC2)c1 (stereo not given) 4.22 µM
CCCc1nn2c(=O)cc(COC(=O)c3cccc(NC(=O)COc4ccccc4C)c3)nc2s1 13.3 µM
COc1ccc(-c2cc(-c3ccc(N4CCOCC4)nc3)cn3cncc23)cc1 7.69 µM
COc1ccc(CN2C(=O)COC[C@@H]2[C@H](O)c2ccc(NC(=O)c3ccc(C(C)(C)C)cc3)cc2)cc1 2.11 µM
Cc1ccc(S(=O)(=O)N2CCN(C(=S)NCc3ccc4c(c3)OCO4)CC2)cc1 2.37 µM
COc1cccc(NC(=O)Cn2cccc2-c2nc(-c3ccc(OC)c(F)c3)no2)c1 6.68 µM
COc1ccc(-c2noc(-c3cccn3CC(=O)Nc3ccccc3F)n2)cc1F 4.22 µM
Cc1cccc(Nc2cc(C)c3c(O)cccc3n2)c1C 4.73 µM
COc1cccc(NC(=S)N2CCN(S(=O)(=O)c3ccc(F)cc3)CC2)c1 2.66 µM
CCOc1ccc(NC2=C(OC)C(=O)c3ccccc3C2=O)cc1 0.376 µM
CCCN(CCC)CCCNc1ccc(C(=O)Nc2cccc(OC)c2)cc1[N+](=O)[O-] 5.96 µM
COc1cc2c(Nc3ccc(Br)cc3F)ncnc2cc1OCC1CCN(C)CC1 5.96 µM
Cc1noc(C)c1-c1cc2cc(CN(C)C)oc2c(NCc2cccnc2)n1 1.22 µM
CC1=C[C@@H](CN2CCN(c3ncccn3)CC2)[C@H](C(C)C)C[C@H]1Cc1nnc(COc2ccc(F)cc2)o1 0.75 µM
Cc1c(Cl)cccc1Nc1nn2c(=O)c3ccc(C(=O)N(C)Cc4ccccc4)cc3nc2s1 16.8 µM
COc1cc(O)c(C(CCN2CCOCC2)c2ccc3c(c2)OCO3)c(OC)c1 (stereo not given) 4.22 µM
CC(=O)NCCNC[C@@H]1C=C(C)[C@H](Cc2nnc(-c3ccccc3)o2)C[C@H]1C(C)C 17.2 µM
CC(=O)Nc1cc(-c2ccccc2)ccc1O 4.73 µM
CCCc1nnc(C[C@@H]2C[C@@H](C(C)C)[C@H](CN3CCC[C@H]3CO)C=C2C)o1 17.2 µM
O=S(=O)(c1ccc2ccccc2c1)N1CCN(C(=S)Nc2ccc(F)c(Cl)c2)CC1 1.06 µM
Cc1ccccc1OCCSc1nc2ccc(NC(=O)c3ccccc3)cc2s1 15 µM
CC(C)[C@@H]1CN(S(=O)(=O)c2ccc(Cl)cc2Cl)C[C@H]1N(C)C 6.68 µM
COc1ccccc1Nc1cnc2ccc(-c3ccc(F)cc3)nn12 6.85 µM
Cc1ccc(C)c(NC(=O)CN(C)C(=O)c2ccc(-c3ccc(Cl)cc3)o2)c1 4.73 µM
ClC(Cl)(Cl)c1nc2ccccc2n2nncc12 2.11 µM
